Laboratory results as given in PubChem BioAssay (NCI).
The panel holds about 83,000 compounds, 20% with a hit somewhere; the sample as a whole holds those more often.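 Method: cells in 96-well plates; compound added at one concentration; 48 h incubation; percent growth measured; values under 10 scored active.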 Unmarked numbers belong to inactive results. Calls of active or inactive are those of the source.

tested on: HL-60(TB) leukemia; experiment: NCI-60 one-dose screen, 48 h (100 = growth as untreated, 0 = no growth, -100 = all killed); conditions: 10 µM unless noted

Question: How did the growth turn out when `CCN(CC)c1ccc(/C=N/NC(=O)c2ccc(S(N)(=O)=O)cc2)c(O)c1` was run?
Answer: 1.26% (active)

Question: How did the growth turn out when `COc1cc2nc(Cl)nc(Nc3cccc(C4=Nc5c(N)nc(N)nc5NC(c5ccc(Cl)cc5)C4)c3)c2cc1OC` (stereo not given) was run?
Answer: -30.3% (active)

Question: `CCOC(=O)c1cnc2c(-c3ccc(Cl)c(Cl)c3)cnn2c1` was tested. Which growth did it give?
Answer: 59.5%

Question: `C#C[C@]1(O)CC[C@H]2[C@@H]3CC=C4c5sc(Nc6cccc(C)n6)nc5CC[C@]4(C)[C@H]3CC[C@@]21C` was tested. Which growth did it give?
Answer: -8.95% (active)

Question: For `COC(=O)CCSC1=C(C)C(=O)c2ccccc2C1=O`, which growth is on record?
Answer: 34.9%

Question: `COc1ccc(C(C)=C(c2ccc(OCCN3CCCCCC3)cc2)c2ccc(OCCN3CCCCCC3)cc2)cc1` was tested. Which growth did it give?
Answer: -46.9% (active)

Question: With `NCCNC(=O)c1cccc(COc2ccccc2NC(=O)c2cc(Cl)c(Cl)[nH]2)c1` as the compound, how does the growth read?
Answer: 88.9%

Question: How did the growth turn out when `COc1ccc(/C(=N\N=C(N)N)c2ccc(Cl)cc2)cc1OC` was run?
Answer: 44.9%

Question: Which growth does the source give for `COc1ccc(-c2ccc3c4c(cccc24)C(=O)N(N2C(=O)c4cccc5cccc(c45)C2=O)C3=O)cc1` here?
Answer: 103%

Question: How did the growth turn out when `N#Cc1ccc(C(=O)CSc2nc(Nc3ccc(S(N)(=O)=O)cc3)c3ccccc3n2)cc1` was run?
Answer: 105%

Question: `O=S(=O)(NC1CC2CCC1C2)c1ccc2c(c1)C(=NO)c1cc(S(=O)(=O)NC3CC4CCC3C4)ccc1-2` (stereo not given) was tested. Which growth did it give?
Answer: -29.7% (active)

Question: With `CN(C)CCCOc1ccc(C(=C(c2ccccc2)C2CCCC2)c2ccc(OCCCN(C)C)cc2)cc1` as the compound, how does the growth read?
Answer: -57.1% (active)

Question: For `CC(=O)Oc1ccccc1C(=O)Nc1cc(C(C)C)ccc1C`, which growth is on record?
Answer: -28.4% (active)

Question: How did the growth turn out when `Nc1cc(-c2c[nH]c3ccc(Br)cc23)nc2cc(-c3c[nH]c4ccc(Br)cc34)nn12` was run?
Answer: 9.1% (active)

Question: For `CCOC(=O)/C(F)=C/C1CC1CCc1cccc(C(F)(F)F)c1` (stereo not given), which growth is on record?
Answer: 91.4%

Question: How did the growth turn out when `COc1cc(-c2nc(-c3ccccc3)[nH]c2-c2ccnc(NCCCNS(=O)(=O)c3cccc(F)c3)n2)ccc1F` was run?
Answer: 94.8%

Question: Which growth does the source give for `Clc1ccc2c(OCCCN3CCOCC3)c3oc4ccccc4c3nc2c1` here?
Answer: 42.1%

Question: Which growth does the source give for `COC(=O)c1cccc(NC2=CC(=O)C(C)=C(C)C2=O)c1` here?
Answer: 42%

Question: Which growth does the source give for `COc1cccc(/C=C(/C)c2ccc3cccc(OC)c3[o+]2)c1O` here?
Answer: 99.7%

Question: `Fc1cccc(Cl)c1/C=N/Nc1nc(N/N=C/c2c(F)cccc2Cl)nc(N2CCCCC2)n1` was tested. Which growth did it give?
Answer: 1.27% (active)

Question: With `Cc1ccc(Cc2cnc(NC(=O)/C(C#N)=C/c3ccc(-c4ccc(Cl)cc4)o3)s2)cc1` as the compound, how does the growth read?
Answer: 88.5%

Question: For `c1ccc(C(c2nc3ncncc3[nH]2)N2CSc3nc4ncncc4n3C2)cc1` (stereo not given), which growth is on record?
Answer: 39.8%

Question: `CN(C)CCCOc1c2ccc(Cl)cc2nc2c1oc1ccccc12` was tested. Which growth did it give?
Answer: -19.3% (active)

Question: How did the growth turn out when `CNc1sc(S(=O)(=O)NC)nc1S(=O)(=O)c1ccc(C)cc1` was run?
Answer: 101%

Question: With `CCOC(=O)c1c(Nc2ccccc2)nn2c(N)c(C#N)c(-c3ccc(Cl)cc3)nc12` as the compound, how does the growth read?
Answer: 102%

Question: Which growth does the source give for `O=C1[C@H]2Cc3c([nH]c4ccccc34)[C@@H](c3c(Cl)cccc3Cl)N2C(=O)CN1C1CCN(Cc2ccccc2)CC1` here?
Answer: 65.7%

Question: How did the growth turn out when `CCn1c2ccc(/C=N/NS(=O)(=O)CCN(C)C)cc2c2cc(/C=N/NS(=O)(=O)CCN(C)C)ccc21` was run?
Answer: 103%

Question: With `CCCn1cnc2c(c1=N)C(c1ccc(OC)cc1)c1sc3c(CC)cccc3c1O2` (stereo not given) as the compound, how does the growth read?
Answer: -12.9% (active)

Question: For `C#C[C@]1(O)CC[C@H]2[C@@H]3CC=C4c5sc(Nc6cccc(Cl)n6)nc5CC[C@]4(C)[C@H]3CC[C@@]21C`, which growth is on record?
Answer: -15.6% (active)

Question: `Cc1ccc(S(=O)(=O)N(CC[C@@H]2C[C@H]2c2cc3ccccc3o2)S(=O)(=O)c2ccc(C)cc2)cc1` was tested. Which growth did it give?
Answer: 64.6%

Question: `COc1cc(OC)c(S(N)(=O)=O)cc1C(=O)/C=C/c1ccc(Cl)cc1` was tested. Which growth did it give?
Answer: -9% (active)

Question: How did the growth turn out when `COc1ccc2c(c1)c(CC(=O)[Se]CC#N)c(C)n2C(=O)c1ccc(Cl)cc1` was run?
Answer: -14% (active)

Question: `CCOC(=O)C1=NNC(c2ccc(Cl)cc2)C1C(=O)N1C(=S)NC(=O)C1CC(C)C` (stereo not given) was tested. Which growth did it give?
Answer: 106%

Question: `CN(c1ccc(F)cc1)S(=O)(=O)c1ccc(-c2cnc(C3CC3)o2)cc1` was tested. Which growth did it give?
Answer: -15.8% (active)

Question: For `CCCC(=O)NC(c1cccnc1)c1cc(Cl)c2cccnc2c1O` (stereo not given), which growth is on record?
Answer: 34.1%

Question: Which growth does the source give for `COc1c(N2CC3CCCNC3C2)c(F)cc2c(=O)c(C(=O)N/N=C/c3c[nH]c4ccccc34)cn(C3CC3)c12` (stereo not given) here?
Answer: 94.4%

Question: For `C#CCOc1ccccc1C(Nc1ccccc1)c1nnnn1C1CCCCC1` (stereo not given), which growth is on record?
Answer: 91.6%

Question: `CCC(=C(c1ccc(OCCN2CCCCCC2)cc1)c1ccc(OCCN2CCCCCC2)cc1)c1ccc(Cl)cc1` was tested. Which growth did it give?
Answer: -38.8% (active)

Question: For `Cn1nc(Nc2ccccc2)c(C(=O)NN)c1N`, which growth is on record?
Answer: 105%

Question: Which growth does the source give for `COC(=O)Nc1ccc(-c2nc(-c3cccc(O)c3)c(-c3ccnc(Br)c3)[nH]2)cc1` here?
Answer: 28.1%
